Here are results for 132 sequences from PubChem BioAssay AID1159506 (National Center for Advancing Translational Sciences (NCATS), 2015).

In all, about 59,000 sequences were measured (the read-out: median about -0.00055, lowest 2% from about -2 on). Only a selection was taken, and the lowest values are over-represented in it overall.

This assay can be described thus: Identification of proteins required for the processing of the EWS-FLI1 nascent transcript.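 Further: robust z of luciferase light less the median z of siRNAs with the same seed.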 The note with it: TC32 Ewing sarcoma NR0B1-luc vs CMV-luc (EWS-FLI1 target promoter against control promoter), 48 h; screened at 20 nM (by protocol). As for the experimental part:
Ewing sarcoma (ES) cells depend on the EWS-FLI1 fusion transcription factor for cell survival. Using an assay of EWS-FLI1 activity and genome-wide siRNA screening we have identified proteins required for the processing of the EWS-FLI1 nascent transcript. Parallel genome-wide siRNA-mediated RNAi screens were conducted in Ewing sarcoma TC32 cell lines expressing a luciferase (luc) reporter protein driven by either the promoter of the EWS-FLI1 target gene NR0B1 (TC32-NR0B1-luc) or the CMV promoter (TC32-CMV-luc). Luciferase activity was assessed 48 hours post siRNA-transfection.
Twenty microl of serum-free media containing Lipofectamine RNAiMax (0.05 microl) was added to wells containing siRNA (0.8 pmol). Lipid and siRNA were allowed to complex for 45 min at ambient temperature before addition of 600 cells in RPMI-1640, 20% FBS to yield final transfection mixtures containing 20 nM siRNA in RPMI-1640, 10% FBS. Luciferase expression was measured using OneGlo (Promega, Madison, WI). The genome-wide screening campaign was conducted using Ambion's human genome library version 4.1 (Ambion, Austin TX). This library targets approximately 21000 human genes, three siRNAs per gene. Each siRNA is arrayed in an individual well of a 384-well plate. Parallel transfections were conducted in TC32-NR0B1-luc and TC32-CMV-luc cell lines and luciferase expression (OneGlo, Promega) was assayed 48 h later on a PerkinElmer Envision 2104 Multilabel plate reader (PerkinElmer, Waltham, MA). Qiagen's AllStars Negative control was incorporated on all screening plates for normalization (16 wells per plate). Qiagen, Germantown, MDsiGL4 was incorporated as a positive transfection control (16 wells per plate) on all plates. […] The raw luciferase data for the NR0B1- and CMV-luc screens were normalized and z-score-MAD transformed using standard methods (Chung et al., 2008). The miRNA-like seed sequence of every siRNA was determined and the median z-score for all siRNA sequences with the same seed sequence was calculated. This z-score was subtracted from the z-score associated with each siRNA with that seed sequence to generate a seed-adjusted z-score value (Z) that was used when the results for the three siRNAs corresponding to each gene were compared (Marine et al., 2012)
UAUUGUGAUAUAGGCACCG against WDR26 showed a seed-corrected z-score of -1.57.
The same measure for UAAACCUCCACCUAAGAGC against ELP4: 0.275; for AUGGUGAUCAUGGGACUGC against BEST1: -3.4; for UUGUGGUUCUCGGAUACGC against CDH15: -0.955.
In the case of UGUAGCAUGACCGUCUUCC against LINC00239, the seed-corrected z-score was -0.84.
AAUCUAAUAGGAUUUGUUA against CTBP2 showed a seed-corrected z-score of -0.167.
The same measure for AUAGGCAGCAGUGCACUCG against 5-Sep: -1.81.
Sequence UAAUCUUUAUUGUCACUAG against GRB7 came in with a seed-corrected z-score of -0.659.
Turning to UUGUGAGCCGACAGGAUGC against PYCR2, the seed-corrected z-score was determined as -0.604.
The same measure for AUCUAUCUGACCCAAAUCC against HNRNPH1: -2.26; for AAUGGUAGAACAUCCCUGC against RIN2: -0.24; for UAAUCUUCAUACGCAGUGC against HNRNPR: 0.713.
As for AUCGAAAUAAGUCAGAUAG against NAA25, the seed-corrected z-score is 0.893.
As for UCUUUUAACGACCUCCUGC against SLC35D3, the seed-corrected z-score was determined as 0.495.
For UUCUCGAUCAUCCUGAUCU against BGN, the seed-corrected z-score is -3.
UAGUAAGAAGAGUCAAUGC against PGA5: the seed-corrected z-score is -0.472.
For the sequence UUCCUGAGUUCUUUCGUCC against DYRK1B, the seed-corrected z-score was -0.484.
For UCUUGUCUACUAUCACUGC against PRR13, the seed-corrected z-score is 1.15.
With AUGCUUAUAAUGACCACCA against SLC51B the figure was -2.22; with AAAGUUCUCAGGGUAGUGG against TOP3B, -0.163.
With AAACGGUACAGAGCGCUGC against C1orf233 the figure was -1.64; with UGGGAUUCAAGAUCUCCUC against NGEF, -3.75.
The same measure for UUUCCUGUAAAUCCCACAG against TSSC1: 0.399.
Regarding UAGGGUUUGCCUUCGUGCU against CRIP1, the seed-corrected z-score was -3.24.
With AAACAGUCCAUUAACUUCU against RBM38 the figure was 0.257; with UCCUUGACCAGAAAUCUCA against TRIM31, -0.472; with AUAGCUGCAGGAUCUAAGC against POLR3A, -3.95.
Regarding UUGUUCUAAAGUAUCCUCC against NDC80, the seed-corrected z-score was -2.14.
In turn, UCAAUCACACGUCUUAUGC against TRMT5 had a seed-corrected z-score of 0.553.
With UGAACUCCUUCAAUCCUGC against AHSP the figure was 0.888; with AAUGUCACAAAAGUUCCGU against PGLYRP3, -0.707.
With UUUGCUGGUAUUCUUCACC against ACYP2 the figure was 0.0336; with UAUGCAUAAACGGUCUUCA against SH3BGR, -0.25; with UCCAGUUGUUCAAUCAUGG against CNTROB, -2.47.
The same measure for GACAUGGCAGUGAGCUUCC against CBX2: -0.4; for AAAGGAGUCAGAUUCAUGC against GPATCH2L: 0.347; for UUCCGAAAUGAAAAGGAUC against GMPR2: 0.18.
UCUCUUAUGCAGCUUGUGG against SPTBN4 registered a seed-corrected z-score of 0.43.
In turn, UCUGGUACAUUCGAUAGCG against PTGFRN returned a seed-corrected z-score of 0.714.
With UAAUGUCAAAUUUUCCUCC against P2RX7 the figure was -0.332.
The sequence UGCGAUUGAAUAUUCUACG against CSRNP3 showed a seed-corrected z-score of -2.35.
The same measure for UCAAUCUCAACGGUCACCG against NLRP1: 1.3; for UUGUCUAGAAGAAUUGUCG against TTC3: -0.75.
Consider AACUGAAAUAGAAGUAUCC against TMED6, for which the seed-corrected z-score came to -0.476.
Sequence UUAAUAAGACUUCAAGAUG against MYOCD gave a seed-corrected z-score of 0.454.
With UUCUGAAACAAGCCCUUGC against CCDC103 the figure was -2.08; with UUCUUGACUAUCUUCAUCU against CBX4, -0.275.
With UUAGUGUGAAUAGUGAUUU against PODXL the figure was 0.827; with UCCUCGAAAAUCUCAAAGC against MYO1B, -0.441.
Sequence AAUUUAAUAGUGUUUGUGC against PLPP4 gave a seed-corrected z-score of 0.11.
In turn, AUACUUGCGAUAAAGGUGC against CSGALNACT1 showed a seed-corrected z-score of -1.05.
With UCCUUGUCGAACAUGAGCC against NTNG2 the figure was -2.93.
UCAAGCAUCGUGUUGAGCC against TGFBI yielded a seed-corrected z-score of -0.445.
In turn, UCAUAGUCCAGGGUAAGGC against LRP4 came in with a seed-corrected z-score of -1.11.
With AAAGUUACUCUUCCAAACC against POC1A the figure was -2.67; with ACAGUUAAGACACCACUCC against FXN, 1.1.
In the case of UACGCUUUCUCUACAGUAC against ZNF606, the seed-corrected z-score is 0.237.
The sequence UUGGACAAAAGAUAAGAGC against SNRNP40 gave a seed-corrected z-score of -0.258.
For UGCCUGUAAAGCCGUCUCC against LINC00705, the seed-corrected z-score is -0.731.
ACAUCAUCCACUUCGUUCC against UNC93B1 gave a seed-corrected z-score of -3.19.
The sequence UUCCGGUUCCUCAUCUUCU against NUCKS1 came in with a seed-corrected z-score of -0.00682.
With UGAAGAUCCAGCAAGUAUC against 6-Mar the figure was 0.65.
The same measure for UCCUUGUCGAAAGAAGUGC against RMND5A: -3.27; for AAACCUAUUAGUGAGAACA against TRIML1: -0.116; for UUUAGGUACAGAAUCCCUG against HDHD3: 0.511.
The same measure for UACCCAAUAAAGGUCUACC against LMO2: 0.642.
Sequence UGAUUAGUCACCAAAGUCC against ATF7IP returned a seed-corrected z-score of -1.24.
On to UAGCUGUUCCUUGUAGUUG against NABP1, for which the seed-corrected z-score amounted to 0.675.
The same measure for UCUGGUUCUUGUUGGGUAG against ECEL1: -2.81; for AAAGGCCCAACAUCUGACU against ZDHHC8P1: 0.314.
The same measure for AAUGAGACGACGGAUGAAC against C19orf25: -0.471; for UUACUUGUACCCGCUGUUC against RLTPR: -0.488.
Sequence UCAGGAUAAAGAUUGUCGC against KDM4A yielded a seed-corrected z-score of 1.62.
Sequence AUGGUAGUAAUCGCGGGCG against HSPA12B came in with a seed-corrected z-score of -2.44.
With UUGGACAUGAUGAAAUUCC against EML3 the figure was 0.0247; with AAACCCUUCACAGUCUUGG against LOC388955, 0.158.
With UUGUAUUCCCUUGUGGUCC against KHDRBS1 the figure was -2.93.
In turn, UUCUGAAUCAAAGUUGUUC against CBLN1 displayed a seed-corrected z-score of 0.758.
With UAGGUAACUAUUUCUUCUC against CHURC1 the figure was 1.33.
The same measure for UACAGUAUCAGCUUCUACA against LOC643855: 0.618; for UUUUAGAAAGUUCAUGUCC against CD69: 0.737; for UUCCGGUACAAGAUAUUCC against QRSL1: 0.059.
The same measure for AUUCUGAUCUAGGCGAUGG against C5orf15: -2.22; for AUCACUCUCACAUACAUGG against RCAN1: -0.288.
On to AUCCGGAACCUGUAGAUCG against CCDC130, for which the seed-corrected z-score came out at -0.0498.
In turn, UUAGCUGCAAUUGCCUUCU against ZWINT displayed a seed-corrected z-score of -2.63.
With UCAAGUGUAUCAGUUUUCG against KSR2 the figure was 0.704.
In turn, UGUUCCUUUAUUGUAGCCC against ALG13 had a seed-corrected z-score of 0.155.
Take UAACACUUUCAUUCCUGUC against FAM86B1: the seed-corrected z-score is -1.15.
UUUGAGUCCACCACGAAGC against MYH3 came in with a seed-corrected z-score of -0.0465.
Turning to UAUCUGUGCAGUUAAGAUG against LOC401220, the seed-corrected z-score was -0.155.
UGAAUAAUGAAGUAUCCUG against AMPH: the seed-corrected z-score is -0.174.
With UGAGGUUAGAGCACUGCAC against CCDC87 the figure was -0.47.
The sequence UUGGAACAUAUUGGGAUCG against DDN came in with a seed-corrected z-score of -0.0544.
With UUACGCAUAAUUUCCGUCA against VAMP5 the figure was -0.171; with AUAUGCUUCACAGUUCUAG against MMP1, -2.83.
With AAGGAUAUGAAGGUAAUUC against ZNF518A the figure was -0.0667; with ACUGGAAUAAGACCGGCUG against EMCN, -0.0798; with UAUGUACUUCUGACAAGUC against RNF125, 0.00921.
Sequence UUUCUUAGAUGAGACAUUG against EBLN2 returned a seed-corrected z-score of -12.2.
With AAACGAUCCAUAUAGUCCG against MIER3 the figure was 0.02; with ACUGCUUACACUCACAUGG against ZNF490, -4.22.
For UUUCAUCUGAAGACAGGAC against DDIT3, the seed-corrected z-score stood at -1.09.
In turn, AAGUGAAUAGAAAACAUCC against SUN5 came in with a seed-corrected z-score of 1.29.
Regarding UUAUUUAUUCCGUUCAUAU against UBE2V2, the seed-corrected z-score is -3.25.
AUUGGAGAGAGGUUCAUUC against YWHAH had a seed-corrected z-score of -0.058.
With UCGCUUGCAAAUAAUCUGC against ULK2, the seed-corrected z-score was -0.141.
The same measure for UUCCGUUCCACCUCCAUCA against SPATC1: -2.15; for UUCUUUCGCAUUGCAAUGC against CMC2: 0.187; for CUGCUUCUGAGCGUUUGCG against MED14OS: -2.09.
With UCUUGUGCUAAAUCCCUGC against BRINP3 the figure was -0.668.
As to AGUGUAACAGACAUCAUGC against DLAT, the seed-corrected z-score is -0.966.
Sequence UAGUUGAAGAGGGCGUGGG against TAS1R3 had a seed-corrected z-score of -0.153.
ACUGCUUUCCUUAAAAUCC against CCDC40 yielded a seed-corrected z-score of -3.74.
The same measure for UAUUGUAAGAGUACACGUC against IGSF5: -0.00495.
With UUGGAAACUACAGAUGAGA against WDR82 the figure was -2.39; with UAUCCUGUAAGUUGUGGGC against TEX28, 1.15; with UGUUCUAUUUCACUUACUC against ZBTB26, -0.568.
In turn, AUGCUUACAAGAUCUUGUC against USP44 returned a seed-corrected z-score of -0.0422.
The same measure for UACUUUGCGACCAUUUAGG against PABPC3: -1.3.
With AACGGGAACACCGACAACA against OPRL1 the figure was -0.00815; with AAAACACGUCGAAAUCUCC against RPL39, 0.834; with UAAGGUUCGACCUGCAGAG against MNX1-AS1, -2.4.
On to UACGUUAGUUUUGACACGC against RALY, for which the seed-corrected z-score was -0.653.
As for AUAUCGAACAGUUUGGUAC against CTDNEP1, the seed-corrected z-score was determined as 0.928.
Sequence UAAGAUAUGAACUCUGACG against ZNF234 returned a seed-corrected z-score of 0.548.
In turn, UUUGGGUAGAGGCCGAAUG against DNAJC13 yielded a seed-corrected z-score of -2.18.
In the case of UUUGUCCUUAGUAAUGAAU against HOXA13, the seed-corrected z-score was -0.568.
AUAUCUACGAUCUAUAUCU against LOC645553 yielded a seed-corrected z-score of 0.695.
With UUCGGUCUCAGGACUAUUG against KAT6A the figure was 0.686; with UACUUAUCUCUGUCUGUUU against UBE2D3, -1.14.
Regarding UAAGGAAGUAGUCUCGUUU against TUBGCP6, the seed-corrected z-score is 0.26.
